In the supplement of paper PMC9492666 one finds relative cell viability data, which are given here for 37 molecules.

Holding throughout (details): 72 h
The test system of assay [1] is HCC1937. The assay can be described thus: relative cell viability, compound + erastin, vs DMSO (fraction of DMSO control); higher = less growth inhibition.
Assay [2] concerns MDA-MB-231. Described as above.
The test system of assay [3] is HCC1937. Description: relative cell viability, compound + RSL3, vs DMSO (fraction of DMSO control); higher = less growth inhibition.
For assay [4], the system named is MDA-MB-231. The assay is described as above.
Assay [5] deals with HCC1937. Description: relative cell viability, compound alone, vs DMSO (fraction of DMSO control); higher = less growth inhibition.
For assay [6], the system named is MDA-MB-231. The assay is described as above.

Where a name gives a salt, the structure may show the parent alone.
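Wherever relative cell viability, compound + RSL3, vs DMSO is given: breast cancer cell viability read out with the CCK-8 kit after co-treatment of each compound with the ferroptosis inducer RSL3.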
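Wherever relative cell viability, compound + erastin, vs DMSO is given: viability read by CCK-8 kit in 96-well plates, part of a combination screen pairing lipid-metabolism-targeting compounds with erastin.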
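Wherever relative cell viability, compound alone, vs DMSO is given: viability read out with the CCK-8 kit in 96-well plates, screening a set of 303 compounds acting on lipid metabolism targets.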

As for `O=S(=O)(c1ccccc1)N(CC(F)(F)F)c1ccc(C(O)(C(F)(F)F)C(F)(F)F)cc1` + CCOc1ccccc1-n1c(C(C)N2CCN(C(=O)COc3ccc(Cl)cc3)CC2)nc2ccccc2c1=O [erastin], the values for the relative cell viability with HCC1937 [1] and in the assay with MDA-MB-231 [2] were 0.835 and 0.45, respectively.

For `C[C@@H]1C(=O)O[C@H]2[C@H](O)[C@@]34O[C@@H]5OC(=O)[C@H](O)[C@@]56[C@H](C(C)(C)C)[C@H](O)C(OC3=O)[C@]64[C@@]12O` (some centres undefined) [Ginkgolide C] + COC(=O)c1ccc([C@H]2c3[nH]c4ccccc4c3C[C@H](C(=O)OC)N2C(=O)CCl)cc1 [RSL3], the relative cell viability with HCC1937 [3] worked out at 0.699; in the assay on MDA-MB-231 [4], 0.692.

As to `CCc1c(C(=O)C(N)=O)c2c(OCC(=O)O)cccc2n1Cc1ccccc1` [Varespladib] + COC(=O)c1ccc([C@H]2c3[nH]c4ccccc4c3C[C@H](C(=O)OC)N2C(=O)CCl)cc1 [RSL3], the values for the relative cell viability with HCC1937 [3] and in the assay with MDA-MB-231 [4] were 0.449 and 0.574, respectively.

Regarding `O=C(CBr)c1ccc(O)cc1` [PTP Inhibitor I], the relative cell viability in the assay on HCC1937 [5] worked out at 1.17; in the assay with MDA-MB-231 [6], 0.937.

`O=C(NCCN1CCC2(CC1)C(=O)NCN2c1ccccc1)c1ccc2ccccc2c1` + COC(=O)c1ccc([C@H]2c3[nH]c4ccccc4c3C[C@H](C(=O)OC)N2C(=O)CCl)cc1 [RSL3]: the relative cell viability turned out to be 0.229 in the assay with HCC1937 [3] and 0.51 with MDA-MB-231 [4].

Turning to `O=C(Oc1ccc([N+](=O)[O-])cc1)N1CCC(C(O)(c2ccc3c(c2)OCO3)c2ccc3c(c2)OCO3)CC1`, the relative cell viability in the assay on HCC1937 [5] is 0.911; in the assay with MDA-MB-231 [6] it was 0.901.

For the molecule `CC(C)OC(=O)CCC/C=C\C[C@@H]1[C@@H](CC[C@@H](O)CCc2ccccc2)[C@H](O)C[C@@H]1O` [Latanoprost] + CCOc1ccccc1-n1c(C(C)N2CCN(C(=O)COc3ccc(Cl)cc3)CC2)nc2ccccc2c1=O [erastin], the values for the relative cell viability in the assay with HCC1937 [1] and in the assay on MDA-MB-231 [2] were 1 and 0.663, respectively.

Consider `O=C(Oc1ccc([N+](=O)[O-])cc1)N1CCC(C(O)(c2ccc3c(c2)OCO3)c2ccc3c(c2)OCO3)CC1` + COC(=O)c1ccc([C@H]2c3[nH]c4ccccc4c3C[C@H](C(=O)OC)N2C(=O)CCl)cc1 [RSL3], for which the relative cell viability in the assay with HCC1937 [3] was determined as 0.483; with MDA-MB-231 [4], 0.618.

As to `CC(c1cc2ccccc2s1)N(O)C(N)=O` (centres undefined) [Zileuton] + CCOc1ccccc1-n1c(C(C)N2CCN(C(=O)COc3ccc(Cl)cc3)CC2)nc2ccccc2c1=O [erastin], the results for the relative cell viability in the assay on HCC1937 [1] and in the assay with MDA-MB-231 [2] were 0.847 and 0.595, respectively.

On to `CC(C)CCC[C@@H](C)[C@H]1CC[C@H]2[C@@H]3CC=C4C[C@@H](O)CC[C@]4(C)[C@H]3CC[C@]12C` [Cholesterol] + CCOc1ccccc1-n1c(C(C)N2CCN(C(=O)COc3ccc(Cl)cc3)CC2)nc2ccccc2c1=O [erastin], for which the figures for the relative cell viability with HCC1937 [1] and in the assay on MDA-MB-231 [2] were 0.901 and 0.953, respectively.

Consider `O=C1C=CC[C@@H]2[C@H]3CCCN4CCC[C@@H](CN12)[C@@H]34` [Sophocarpine] + COC(=O)c1ccc([C@H]2c3[nH]c4ccccc4c3C[C@H](C(=O)OC)N2C(=O)CCl)cc1 [RSL3], for which the figures for the relative cell viability in the assay with HCC1937 [3] and with MDA-MB-231 [4] were 0.621 and 0.502, respectively.

`C[C@]12CC[C@@H](O)C[C@@H]1CC[C@@H]1[C@@H]2CC[C@]2(C)C(=O)CC[C@@H]12` [Androsterone] + COC(=O)c1ccc([C@H]2c3[nH]c4ccccc4c3C[C@H](C(=O)OC)N2C(=O)CCl)cc1 [RSL3]: the figures for the relative cell viability with HCC1937 [3] and in the assay on MDA-MB-231 [4] were 0.919 and 0.658, respectively.

For the molecule `O=C(CBr)c1ccc(O)cc1` [PTP Inhibitor I] + COC(=O)c1ccc([C@H]2c3[nH]c4ccccc4c3C[C@H](C(=O)OC)N2C(=O)CCl)cc1 [RSL3], the relative cell viability in the assay with HCC1937 [3] is 0.674; in the assay on MDA-MB-231 [4] it was 0.577.

Regarding `C[C@@]12C[C@@H](c3ccoc3)OC(=O)[C@@H]1CC[C@]1(C)[C@H]2[C@@H]2C=C[C@@]1(O)C(=O)O2` [Columbin] + COC(=O)c1ccc([C@H]2c3[nH]c4ccccc4c3C[C@H](C(=O)OC)N2C(=O)CCl)cc1 [RSL3], the results for the relative cell viability in the assay with HCC1937 [3] and in the assay on MDA-MB-231 [4] were 0.564 and 0.642, respectively.

As for `COc1ccc(CN2CCNCC2)c(OC)c1OC` [Trimetazidine dihydrochloride] + COC(=O)c1ccc([C@H]2c3[nH]c4ccccc4c3C[C@H](C(=O)OC)N2C(=O)CCl)cc1 [RSL3], the relative cell viability turned out to be 0.782 in the assay on HCC1937 [3] and 0.607 with MDA-MB-231 [4].

With `NNC(=O)c1nn(Cc2ccc(Cl)cc2Cl)c2ccccc12` [Adjudin] + COC(=O)c1ccc([C@H]2c3[nH]c4ccccc4c3C[C@H](C(=O)OC)N2C(=O)CCl)cc1 [RSL3], the relative cell viability in the assay on HCC1937 [3] is 0.557; in the assay on MDA-MB-231 [4], 0.45.

As to `O=C1C=CC[C@@H]2[C@H]3CCCN4CCC[C@@H](CN12)[C@@H]34` [Sophocarpine], the relative cell viability in the assay with HCC1937 [5] amounted to 0.762; in the assay on MDA-MB-231 [6], 0.906.

For the molecule `CC1=C(C)C(=O)C(C(CCCCCC(=O)O)c2ccccc2)=C(C)C1=O` (centres undefined) [Seratrodast] + CCOc1ccccc1-n1c(C(C)N2CCN(C(=O)COc3ccc(Cl)cc3)CC2)nc2ccccc2c1=O [erastin], the relative cell viability in the assay with HCC1937 [1] was found to be 0.851; in the assay with MDA-MB-231 [2], 0.567.

Regarding `CC(C)OC(=O)C(C)(C)Oc1ccc(C(=O)c2ccc(Cl)cc2)cc1` [Fenofibrate] + CCOc1ccccc1-n1c(C(C)N2CCN(C(=O)COc3ccc(Cl)cc3)CC2)nc2ccccc2c1=O [erastin], the relative cell viability in the assay with HCC1937 [1] worked out at 0.878; in the assay with MDA-MB-231 [2], 0.646.

In the case of `O=C(OC(C(F)(F)F)C(F)(F)F)N1CCC(C(O)(c2ccc3c(c2)OCO3)c2ccc3c(c2)OCO3)CC1` + CCOc1ccccc1-n1c(C(C)N2CCN(C(=O)COc3ccc(Cl)cc3)CC2)nc2ccccc2c1=O [erastin], the values for the relative cell viability in the assay with HCC1937 [1] and in the assay with MDA-MB-231 [2] were 0.53 and 0.546, respectively.

For the molecule `COC(=O)/C=C/c1cccc(N(Cc2ccc(-c3ccc(N(C)C)cc3)cc2)C(=O)C2CCCCC2)c1` [Fexaramine] + CCOc1ccccc1-n1c(C(C)N2CCN(C(=O)COc3ccc(Cl)cc3)CC2)nc2ccccc2c1=O [erastin], the relative cell viability was 0.5 in the assay on HCC1937 [1] and 1.08 with MDA-MB-231 [2].

As to `CN(CCOc1ccc(CC2SC(=O)NC2=O)cc1)c1ccccn1` (centres undefined) [Rosiglitazone maleate] + CCOc1ccccc1-n1c(C(C)N2CCN(C(=O)COc3ccc(Cl)cc3)CC2)nc2ccccc2c1=O [erastin], the relative cell viability stood at 0.824 in the assay with HCC1937 [1] and 0.965 with MDA-MB-231 [2].

Take `C/C=C(\CC[C@@H](C)[C@H]1CC[C@H]2[C@@H]3CC=C4C[C@@H](O)CC[C@]4(C)[C@H]3CC[C@]12C)C(C)C` [Fucosterol] + CCOc1ccccc1-n1c(C(C)N2CCN(C(=O)COc3ccc(Cl)cc3)CC2)nc2ccccc2c1=O [erastin]: the relative cell viability in the assay with HCC1937 [1] came to 0.685; in the assay on MDA-MB-231 [2], 0.881.

Regarding `COCCNC(=O)Nc1ccc2nc(-c3cccs3)c(-c3cccs3)nc2c1` [Ac-CoA Synthase Inhibitor1] + CCOc1ccccc1-n1c(C(C)N2CCN(C(=O)COc3ccc(Cl)cc3)CC2)nc2ccccc2c1=O [erastin], the relative cell viability with HCC1937 [1] was found to be 0.597; in the assay on MDA-MB-231 [2], 0.669.

Regarding `CCCCCCCCCCCCCCCC(=O)NCCO` [Palmidrol] + CCOc1ccccc1-n1c(C(C)N2CCN(C(=O)COc3ccc(Cl)cc3)CC2)nc2ccccc2c1=O [erastin], the relative cell viability with HCC1937 [1] amounted to 0.91; in the assay with MDA-MB-231 [2], 0.938.

As to `CSc1ccc(C(=O)/C=C/c2cc(C)c(OC(C)(C)C(=O)O)c(C)c2)cc1` [Elafibranor] + CCOc1ccccc1-n1c(C(C)N2CCN(C(=O)COc3ccc(Cl)cc3)CC2)nc2ccccc2c1=O [erastin], the relative cell viability in the assay with HCC1937 [1] turned out to be 0.858; with MDA-MB-231 [2] it was 0.602.

On to `O=C1c2cccc(O)c2C(=O)c2c(O)cccc21` [Antrapurol] + CCOc1ccccc1-n1c(C(C)N2CCN(C(=O)COc3ccc(Cl)cc3)CC2)nc2ccccc2c1=O [erastin], for which the relative cell viability in the assay with HCC1937 [1] stood at 0.735; in the assay on MDA-MB-231 [2] it was 0.903.

Regarding `O=C(Nc1cnccc1Cl)N1CCN(Cc2ccc3c(c2)OC(F)(F)O3)CC1` + CCOc1ccccc1-n1c(C(C)N2CCN(C(=O)COc3ccc(Cl)cc3)CC2)nc2ccccc2c1=O [erastin], the relative cell viability is 0.486 in the assay with HCC1937 [1] and 0.646 in the assay on MDA-MB-231 [2].

For the molecule `C[C@H]1N=C(N(C)C)N=C(N)N1` [Imeglimin hydrochloride] + CCOc1ccccc1-n1c(C(C)N2CCN(C(=O)COc3ccc(Cl)cc3)CC2)nc2ccccc2c1=O [erastin], the relative cell viability in the assay with HCC1937 [1] worked out at 0.69; in the assay with MDA-MB-231 [2], 0.695.

On to `O=C(OC(C(F)(F)F)C(F)(F)F)N1CCN(Cc2ccc(C(F)(F)F)cc2N2CCCC2)CC1` + CCOc1ccccc1-n1c(C(C)N2CCN(C(=O)COc3ccc(Cl)cc3)CC2)nc2ccccc2c1=O [erastin], for which the relative cell viability is 0.583 in the assay with HCC1937 [1] and 0.74 with MDA-MB-231 [2].

With `O=C(ON1C(=O)CCC1=O)N1CCN(C(c2ccc(Cl)cc2)c2ccc(Cl)cc2)CC1` [Cravatt Reagent] + CCOc1ccccc1-n1c(C(C)N2CCN(C(=O)COc3ccc(Cl)cc3)CC2)nc2ccccc2c1=O [erastin], the relative cell viability with HCC1937 [1] is 0.886; in the assay on MDA-MB-231 [2], 0.772.

In the case of `COc1ccc([C@@H]2OC[C@H]3[C@@H]2CO[C@@H]3c2ccc(O[C@@H]3O[C@H](CO)[C@@H](O)[C@H](O)[C@H]3O)c(OC)c2)cc1OC` [Forsythin] + CCOc1ccccc1-n1c(C(C)N2CCN(C(=O)COc3ccc(Cl)cc3)CC2)nc2ccccc2c1=O [erastin], the relative cell viability came to 0.718 in the assay with HCC1937 [1] and 0.754 with MDA-MB-231 [2].

Regarding `Cc1nc(-c2nc(-c3ccc(OC(F)(F)F)cc3)no2)nn1Cc1cccc(N2CCC(S(C)(=O)=O)CC2)c1` + CCOc1ccccc1-n1c(C(C)N2CCN(C(=O)COc3ccc(Cl)cc3)CC2)nc2ccccc2c1=O [erastin], the relative cell viability in the assay on HCC1937 [1] turned out to be 0.647; in the assay on MDA-MB-231 [2], 0.621.

On to `COc1ccc2c(c1)CCC1C2CCC2(C)C(NCCCCCCN3C(=O)C=CC3=O)CCC12` (centres undefined) + CCOc1ccccc1-n1c(C(C)N2CCN(C(=O)COc3ccc(Cl)cc3)CC2)nc2ccccc2c1=O [erastin], for which the relative cell viability came out at 0.47 in the assay on HCC1937 [1] and 0.67 in the assay on MDA-MB-231 [2].

For the molecule `NC(N)=NN=Cc1cccc(Cl)c1Cl` [Raphin1] + CCOc1ccccc1-n1c(C(C)N2CCN(C(=O)COc3ccc(Cl)cc3)CC2)nc2ccccc2c1=O [erastin], the relative cell viability with HCC1937 [1] came out at 0.556; in the assay with MDA-MB-231 [2], 0.558.

Regarding `O=c1c(O[C@@H]2O[C@H](CO)[C@@H](O)[C@H](O)[C@H]2O)c(-c2ccc(O)cc2)oc2cc(O)cc(O)c12` [Astragalin] + CCOc1ccccc1-n1c(C(C)N2CCN(C(=O)COc3ccc(Cl)cc3)CC2)nc2ccccc2c1=O [erastin], the relative cell viability in the assay with HCC1937 [1] was 0.584; in the assay on MDA-MB-231 [2], 0.749.

`COc1cccc(CNc2ccc(S(=O)(=O)Nc3nc4ccccc4s3)cc2)c1O` + CCOc1ccccc1-n1c(C(C)N2CCN(C(=O)COc3ccc(Cl)cc3)CC2)nc2ccccc2c1=O [erastin]: the relative cell viability in the assay with HCC1937 [1] stood at 0.639; in the assay with MDA-MB-231 [2], 0.68.
